PubChem BioAssay
Activity calls are given as the source filed them.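 How the source made its calls: active means thallium flux through the channel raised or lowered by more than 3 SD from vehicle-only wells, actives on both sides; inactive means the rest.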

Tests used:
Test in all cases: modulators of BK channel variants, profiling panel, selectivity assay, cell-based, U2OS BacMam, thallium flux, beta subunits (AID 1259406);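 further: initial slope of Thallos dye fluorescence rise after thallium is added; log ratio against the mean of 0.3% DMSO vehicle wells on the same plate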
[1] = system: F380Y; conditions: at 30 µM
[2] = system: F380Y/beta1; conditions: at 30 µM
[3] = system: F380Y/beta2Delta; conditions: at 30 µM
[4] = system: F380Y/beta4; conditions: at 30 µM
[5] = biological target: Calcium-activated potassium channel subunit alpha-1 (Homo sapiens) + Leucine-rich repeat-containing protein 26 (Homo sapiens) (UniProt Q12791+Q2I0M4); conditions: F380Y/Slo1WT/gamma1, at 30 µM
[6] = system: R275C; conditions: at 30 µM
[7] = system: R275C/beta1; conditions: at 30 µM
[8] = system: R275C/beta2Delta; conditions: at 30 µM
[9] = system: R275C/beta4; conditions: at 30 µM
[10] = system: R275C/Slo1WT/beta2; conditions: at 30 µM

Measured: log fold change Tl+ flux

Calcium-activated potassium channel subunit alpha-1 (Homo sapiens) + Leucine-rich repeat-containing protein 26 (Homo sapiens), sequence (Q2I0M4 whole entry, looked up, one chain of several): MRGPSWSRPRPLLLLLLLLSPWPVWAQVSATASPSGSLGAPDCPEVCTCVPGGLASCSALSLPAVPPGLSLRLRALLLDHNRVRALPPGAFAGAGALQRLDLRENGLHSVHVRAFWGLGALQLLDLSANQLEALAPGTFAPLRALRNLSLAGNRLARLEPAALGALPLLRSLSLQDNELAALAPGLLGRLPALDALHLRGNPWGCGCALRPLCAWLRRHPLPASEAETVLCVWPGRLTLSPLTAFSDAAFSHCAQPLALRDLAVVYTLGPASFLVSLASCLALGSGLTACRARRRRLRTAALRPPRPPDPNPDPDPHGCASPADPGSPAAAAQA

Cc1nn(-c2ccccc2)nc1CNC(=O)COc1ccccc1
inactive: [1] -0.0388 | [2] -0.0688 | [3] -0.0499 | [4] -0.0891 | [5] -0.0325 | [6] -0.00552 | [7] -0.0187 | [8] 0.0169 | [9] -0.0424 | [10] 0.0189

O=C(c1ncoc1-c1ccccc1)N(Cc1ccccn1)Cc1ccccn1
inactive: [1] 0.0015 | [2] 0.0293 | [3] -0.0298 | [4] 0.051 | [5] -0.0237 | [6] -0.0056 | [7] 0.0298 | [8] 0.0379 | [9] 0.0394 | [10] 0.033

Cc1nc2ccc(C(=O)O)cc2[nH]1
inactive: [1] 0.0381 | [2] 0.0177 | [3] 0.0131 | [4] 0.0015 | [5] 0.0154 | [6] 0.0142 | [7] 0.0541 | [8] 0.0118 | [9] -0.00127 | [10] 0.0354

COCCCNC1=C(C#N)C(=O)NC(c2cccs2)S1 (stereo not given)
inactive: [1] 0.041 | [2] 0.00355 | [3] 0.0315 | [4] -0.00136 | [5] 0.0147 | [6] -0.0102 | [7] 0.0346 | [8] 0.0144 | [9] -0.0186 | [10] -0.0245

COc1cccc(C(=O)Nc2cc(F)c(Br)cc2F)c1
inactive: [1] -0.0206 | [2] -0.0212 | [3] -0.00467 | [4] -0.0131 | [5] -0.0252 | [6] -0.0759 | [7] -0.106 | [8] -0.0756 | [9] -0.0731 | [10] -0.0319

Cc1cc(CNCC(O)C(F)(F)F)no1 (stereo not given)
inactive: [1] -0.0368 | [2] 0.043 | [3] -0.0229 | [4] 0.06 | [5] 0.018 | [6] 0.0241 | [7] -0.0759 | [8] -0.018 | [9] 0.0165 | [10] 0.0726

O=C(NNc1c(Cl)cccc1Cl)c1csc(Cc2c(Cl)cccc2Cl)n1
inactive: [1] 0.031 | [2] -0.0231 | [3] 0.0346 | [4] -0.048 | [5] -0.0234 | [6] 0.0148 | [7] -0.0344 | [8] 0.00139 | [9] -0.00534 | [10] 0.0322

Cc1ccc(I)cc1[N+](=O)[O-]
inactive: [1] 0.00211 | [2] -0.0212 | [3] 0.0224 | [4] -0.0253 | [5] 0.0293 | [6] 0.0178 | [7] 0.00943 | [8] -0.016 | [9] 0.00957 | [10] -0.00671

CN(C1CCCCC1)S(=O)(=O)c1cccs1
inactive: [1] -0.0928 | [2] -0.00759 | [3] -0.0383 | [4] 0.000313 | [5] -0.00414 | [6] -0.0438 | [7] -0.00595 | [8] -0.0535 | [9] -0.025 | [10] 0.0321

Cn1cnc2cccc(F)c2c1=N
inactive: [1] -0.0259 | [2] 0.000586 | [3] -0.0156 | [4] 0.0474 | [5] 0.038 | [6] 0.0169 | [7] 0.0241 | [8] -0.00275 | [9] 0.00326 | [10] 0.0172

CCCCCCCCCCCCSC(=S)Nc1ccc(Br)c(C)c1
inactive: [1] -0.0409 | [2] -0.00527 | [3] -0.0326 | [4] -0.000986 | [5] -0.031 | [6] 0.0399 | [7] 0.0206 | [8] -0.028 | [9] 0.0416 | [10] 0.0211

CCc1ccc(C(=O)Nc2cccc(S(N)(=O)=O)c2)cc1
inactive: [1] -0.0133 | [2] -0.00607 | [3] -0.0279 | [4] 0.0112 | [5] 0.028 | [6] -0.00467 | [7] -0.00416 | [8] -0.0306 | [9] 0.0218 | [10] 0.0201

CC(=O)c1cc2cc(Cl)cc(Cl)c2oc1=O
inactive: [1] 0.0337 | [2] 0.0359 | [3] -0.0227 | [4] -0.0296 | [5] -0.0196 | [6] -0.0332 | [7] 0.029 | [8] 0.0111 | [9] -0.0163 | [10] -0.0243

Clc1ccc(-n2nnnc2-c2cccnc2)c(Cl)c1
inactive: [1] 0.0135 | [2] -0.0393 | [3] -0.0638 | [4] 0.0275 | [5] 0.00547 | [6] 0.00315 | [7] 0.0215 | [8] -0.00811 | [9] 0.00931 | [10] 0.0349

Clc1cc(Cl)c(NN=Cc2cc(C#Cc3ccccc3)cs2)c(Cl)c1
inactive: [1] -0.0491 | [2] 0.00923 | [3] -0.0555 | [4] 0.0192 | [5] -0.0342 | [6] -0.012 | [7] 0.00694 | [8] -0.0137 | [9] 0.0367 | [10] 0.0344

CCOC(=O)c1ccc(NC(=O)CCC(=O)O)cc1
inactive: [1] -0.0468 | [2] -0.00176 | [3] -0.0505 | [4] 0.0259 | [5] 0.0113 | [6] -0.00978 | [7] -0.00901 | [8] -0.0108 | [9] -0.0046 | [10] 0.0242
